A selection: hits, their analogues and other compounds. The true share with any hit is near 3.1%.
PREPL inh – human PREPL enzyme inhibition; recombinant PREPL, fluorescence polarization activity-based probe; inhibition, % at 5.96 µM; actives 0.68% (n = 320,000); AID 2751; in the data active = inhibition above about 43%
MEKK2 WT-MEK5 – raises or lowers MEK5 binding to wildtype human MEKK2 PB1 domain. binding response (% of control), % at 10 µM. Q9Y2U5. actives 1.1% (n = 290,000). bead flow cytometry, Alexa488-MEK5 binding to MEKK2 WT; actives lie on both sides; in the data active = binding response below about 67% or above about 130%
MEKK2mut PB1 HTS – signal of MEK5 binding to mutant human MEKK2 PB1 domain | bead flow cytometry, Alexa488-MEK5 binding to MEKK2 mutant | percent response, % at 10 µM | actives 0.35% (n = 290,000); in the data active = percent response above about 24%, passing the limit was not always enough
UBC13 polyUb – inhibitors of human UBC13 polyubiquitin chain formation; P61088; TR-FRET; inhibition, % at 20 µM; actives 0.47% (n = 330,000); in the data active = inhibition above about 45%, passing the limit was not always enough
ATG4B inh – inhibitors of human ATG4B cysteine protease; Q9Y4P1; ATG4B cleavage of LC3-PLA2, NBD-HPC fluorescence, 1 h; inhibition, % at 8.33 µM; actives 0.51% (n = 340,000); AID 504462; in the data active = inhibition above about 40%
MEKK3 PB1 HTS – modulators (inhibitors or enhancers) of MEK5 binding to human MEKK3 PB1 domain; AID 1529; binding response (% of control), % at 10 µM; actives 1.4% (n = 290,000); Q99759; bead-based flow cytometry, Alexa488-MEK5 binding to MEKK3; actives lie on both sides; 0 = blocked by unlabeled MEK5, 100 = vehicle;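 active = binding response more than 3 SD above or below the average of its plate-row segment, actives on both sides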;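 also: Alexa488 bead fluorescence after subtracting the streptavidin-only scavenger bead signal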
Hits are given with their value; . = inactive; / = not tested or not shown; [ ] = remark or other dose.

SMILES	PREPL inh	MEKK2 WT-MEK5	MEKK2mut PB1 HTS	UBC13 polyUb	ATG4B inh	MEKK3 PB1 HTS
COc1ccc(CN(C)CC(O)COC(c2ccc(OC)cc2)c2ccc(OC)cc2)cc1 (stereo unspecified)	.	147	.	.	.	.
Cc1ccc(C(=O)Nc2cccc(C(F)(F)F)c2)cc1NC(=O)c1[nH]cnc1C(N)=O	.	/	/	.	.	/
CCCCCOc1ccc(C(=O)CCC(=O)NNC(=O)c2ccncc2)cc1	/	/	/	.	.	/
C#CCOCCOCCOCCNc1nc(N2CCN(C(=O)[C@H](CCCCN)n3cc([C@@H](N)C(C)CC)nn3)CC2)nc(N2CCN(C(=O)[C@H](CCCCN)n3cc([C@@H](N)CO)nn3)CC2)n1 (stereo partly specified)	.	.	.	46.3	/	.
CCOc1ccc(-c2cc(C(=O)OC)[nH]n2)cc1	.	.	880.0	.	.	162.0
CCN(CC)c1ccc(/C=N/N=C(N)N)c(O)c1	.	/	113.0	.	.	.
CCOc1ccc2nc(N(CCN(CC)CC)C(=O)/C=C/c3cccs3)sc2c1	.	157.0	.	.	.	.
C[C@H](OC(=O)NCc1ccc(C(F)(F)F)cc1)[C@@H]1O[C@@]2(C)CCC[C@@H]1O2	.	/	/	.	.	/
COc1cccc(C2C3=C(N=c4s/c(=C\c5cccc(O)c5)c(=O)n42)c2ccccc2CC3)c1OC (stereo unspecified)	.	.	.	.	.	133.0
Cc1ccsc1/C=N/NC(=O)Cn1nc(C)c([N+](=O)[O-])c1C	.	.	.	.	.	.
CC(C)Cc1ccc(CN2CCCC(NC(=O)CCN3CCCO3)C2)cc1 (stereo unspecified)	.	134	.	.	.	.
N=c1n(CCN2CCCC2)c2ccccc2n1CC(O)c1ccc(Cl)c(Cl)c1 (stereo unspecified)	.	152	.	.	.	.
CC(C)CNC(=O)[C@H](Cc1ccccc1)NC(=O)c1cccs1	.	.	.	.	.	.
Cc1ccc(C)c(NC(=O)CCN2CCN(c3ccccc3F)CC2)c1	.	.	.	.	.	.
CCOc1ccc(NCc2cccn2-c2nnc(N3CCC(C(=O)NCCCN4CCCCC4C)CC3)s2)cc1 (stereo unspecified)	.	147.0	33.0	.	.	.
COc1ccc(C(OCC(O)CN(C)C2CCCCC2)c2ccc(OC)cc2)cc1 (stereo unspecified)	.	161	.	.	.	.
Cc1ccc(NC(=O)c2nc[nH]c2C(=O)N[C@H](C)c2ccccc2)cc1	.	/	/	.	.	/
O=C(CN1CCN(Cc2ccccc2)CC1)Nc1ccc([N+](=O)[O-])cc1C(=O)Nc1ccccc1F	43	.	.	.	.	.
CC1CCN(CCCNC(=O)c2cc3c(s2)-c2ccccc2OC3)CC1	.	134	.	.	.	.
CCn1c(CNc2ccc(C(=O)O)cc2)nc2ccccc21	.	.	.	.	.	.
Cc1ccc2c(c1)c(C)c(C)n2CC(O)CN1CCOCC1 (stereo unspecified)	.	-5.0[inhibitor]	.	.	.	.
O=C(Nc1cccc(-n2cccn2)c1)C1CCCN(Cc2cc3ccccc3[nH]2)C1 (stereo unspecified)	/	139	24	.	.	.
CC(C)CC(=O)Nc1nc2ccc(S(C)(=O)=O)cc2s1	.	-11	.	.	.	.
O=C1CN(S(=O)(=O)c2cccc(Cl)c2Cl)c2ccccc2N1	.	.	.	.	.	.
O=[N+]([O-])c1ccc(Nc2nc(N/N=C/c3cccc(F)c3)nc(N3CCCC3)n2)cc1	46.9	.	.	.	.	.
SMILES	PREPL inh	MEKK2 WT-MEK5	MEKK2mut PB1 HTS	UBC13 polyUb	ATG4B inh	MEKK3 PB1 HTS
COc1cc(/C=C(/NC(=O)c2ccccc2)C(=O)N2CCOCC2)c([N+](=O)[O-])cc1OC	.	.	.	.	.	.
O=C(CCCOc1ccc(Br)cc1)NNC(=O)c1ccncc1	.	/	/	.	.	/
Cc1ccc(-n2nc3c(N4CCC(C(=O)NCc5ccccc5C)CC4)nnc(C)c3c2C)cc1	.	.	.	.	54	.
CN(C)CCCN(C(=O)c1cc2cc([N+](=O)[O-])ccc2s1)c1nc2cc3c(cc2s1)OCCO3	.	/	/	73.4	.	/
O=C1CN(C(=O)COC(=O)c2ccccc2Br)c2ccccc2N1	.	/	/	.	.	/
CN(C)CCSc1nc(N)c2c3c(sc2n1)CN(C)CC3	.	.	.	75	.	.
CC(C)CC(=O)NC(=S)N(Cc1ccccc1)Cc1ccccc1	.	.	.	.	.	148
Cn1cnnc1SCC(=O)Nc1ccc(F)cc1	.	.	.	.	.	.
C[C@H]1CCC(=O)N([C@H](CSc2ccc(Br)cc2)Cc2ccccc2)CC1	.	/	/	.	.	/
Cc1ccc(S(=O)(=O)NCCC(=O)OCc2ccc([N+](=O)[O-])cc2)cc1C	.	/	/	.	.	/
CCN(CC)c1ccc(NC(=O)CN2CCN(S(=O)(=O)c3cc(Cl)ccc3OC)CC2)cc1	72	.	.	.	.	.
CCOc1cccc(-c2nn(-c3ccccc3)cc2/C=C(/C#N)C(=O)NCCCn2ccnc2)c1	.	.	.	.	.	.
Cc1cc(C)cc(OCCNC(=O)c2cc(S(=O)(=O)N3CCOCC3)ccc2F)c1	.	.	.	.	.	.
S=C(Nc1ccccc1)N1CCCCCC1	.	.	.	.	.	.
CCCN1CCN(C(=O)C2CCN(c3nnc(C)c4c(C)n(-c5ccc(C)cc5)nc34)CC2)CC1	.	.	134	.	.	.
CCCCCC/C(C)=C1/SC(=S)NC1=O	.	.	.	.	.	.
COCCCNc1nc(N)c([N+](=O)[O-])c(Nc2cc(OC)ccc2OC)n1	.	.	.	.	.	.
CC(=O)Nc1ccc(C)c(NS(=O)(=O)c2cccc(C(F)(F)F)c2)c1	.	.	.	.	.	.
Cc1ccc(CNCC(O)(c2ccccc2)c2ccccc2)cc1	.	.	.	.	.	.
CN(Cc1ccccc1F)C(=O)c1sccc1-c1ccccc1	.	.	.	.	.	.
CC1=C(C)CC(C(=O)NCc2cccc(Cl)c2)C(C(=O)O)C1 (stereo unspecified)	.	.	.	.	/	.
O=[N+]([O-])c1cccc(N=NN(CCO)c2cccc([N+](=O)[O-])c2)c1	51.9	.	.	.	.	.
CCOc1ccc(NCc2cccn2-c2nnc(N3CCC(C(=O)NCCCN4C(C)CCCC4C)CC3)s2)cc1 (stereo unspecified)	.	152.0	25.0	.	.	.
COc1ccc(N2CCN(c3oc(-c4ccccc4OC)nc3C#N)CC2)cc1	51.7	/	/	.	.	/
